Results published in the supplement of paper PMC10849652.
Targets with a hit are over-represented here; the source holds about 7,900 in all. About 0.6% of all pairs of compound and target were hits.

Columns and labels:
Assay in all cases: log2 fold change, soluble protein after heating vs DMSO (PISA); higher = thermal stabilisation; K562 cells, 10 uM, 30 min; active = over 0.2 and 3.5 SD of the protein, either way, in both replicates (recomputed)
[1] = compound: COC1=CC=C(C=C1)CN2C=CC3=C2C=C(C=C3)C(=O)NO
Procedure, shortened: (§1)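 Quantification of soluble protein used TMTpro 16plex LC-MS/MS, with channel sums equalised. Samples were the supernatant after 21,000xg for 90 min of pooled aliquots from K562 cells (2×10^6 cells/mL) treated with 10 μM compound for 30 min, heated for 3 min over 48°C-58°C, and extracted in PBS with 0.5% NP-40 at 4°C. Values, from duplicates, describe thermal stability against control samples on a log2 fold-change scale.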

filanesib = compound: CON(C)C(=O)N1N=C(c2cc(F)ccc2F)S[C@@]1(CCCN)c1ccccc1 [filanesib]
Procedure, shortened: as §1

zotarolimus = compound: CO[C@H]1C[C@@H]2CC[C@@H](C)[C@@](O)(O2)C(=O)C(=O)N2CCCC[C@H]2C(=O)O[C@H]([C@H](C)C[C@@H]2CC[C@H](n3cnnn3)[C@H](OC)C2)CC(=O)[C@H](C)/C=C(\C)[C@@H](O)[C@@H](OC)C(=O)[C@H](C)C[C@H](C)/C=C/C=C/C=C/1C [zotarolimus]
Procedure, shortened: as §1

idasanutlin = compound: COc1cc(C(=O)O)ccc1NC(=O)[C@@H]1N[C@@H](CC(C)(C)C)[C@](C#N)(c2ccc(Cl)cc2F)[C@H]1c1cccc(Cl)c1F [idasanutlin]
Procedure, shortened: as §1

alisertib = compound: COc1cc(Nc2ncc3c(n2)-c2ccc(Cl)cc2C(c2c(F)cccc2OC)=NC3)ccc1C(=O)O [alisertib]
Procedure, shortened: as §1

[2] = compound: COc1cc2nc(-c3cc(F)ccc3O)nc(N[C@@H]3CNC[C@H]3C(C)(C)O)c2cc1OC
Procedure, shortened: as §1

gefitinib = compound: COc1cc2ncnc(Nc3ccc(F)c(Cl)c3)c2cc1OCCCN1CCOCC1 [gefitinib]
Procedure, shortened: as §1

[3] = compound: COc1cccc2cc(-c3nc([C@H]4CC[C@H](C(=O)O)CC4)n4ncnc(N)c34)[nH]c12
Procedure, shortened: as §1

lapatinib = compound: CS(=O)(=O)CCNCc1ccc(-c2ccc3ncnc(Nc4ccc(OCc5cccc(F)c5)c(Cl)c4)c3c2)o1 [lapatinib]
Procedure, shortened: as §1

pictilisib = compound: CS(=O)(=O)N1CCN(Cc2cc3nc(-c4cccc5[nH]ncc45)nc(N4CCOCC4)c3s2)CC1 [pictilisib]
Procedure, shortened: as §1

[4] = compound: CS(=O)(=O)c1ccc(-c2cnc(N)c(C(=O)Nc3ccccc3)n2)cc1
Procedure, shortened: as §1

crizotinib = compound: C[C@@H](Oc1cc(-c2cnn(C3CCNCC3)c2)cnc1N)c1c(Cl)ccc(F)c1Cl [crizotinib]
Procedure, shortened: as §1

[5] = compound: C[C@@H]1COCCN1C2=NC(=NC(=C2)C3(CC3)S(=O)(=O)C)C4=C5C=CNC5=CC=C4
Procedure, shortened: as §1

[6] = compound: C[C@H](C1=CC=C(C=C1)C(=O)NC2=C3C=CNC3=NC=C2)N
Procedure, shortened: as §1

duvelisib = compound: C[C@H](Nc1ncnc2nc[nH]c12)c1cc2cccc(Cl)c2c(=O)n1-c1ccccc1 [duvelisib]
Procedure, shortened: as §1

gandotinib = compound: Cc1cc(Nc2cc(CN3CCOCC3)c3nc(C)c(Cc4ccc(Cl)cc4F)n3n2)n[nH]1 [gandotinib]
Procedure, shortened: as §1

tozasertib = compound: Cc1cc(Nc2cc(N3CCN(C)CC3)nc(Sc3ccc(NC(=O)C4CC4)cc3)n2)n[nH]1 [tozasertib]
Procedure, shortened: as §1

[7] = compound: Cc1cc(SCc2sc(-c3ccc(C(F)(F)F)cc3)nc2C)ccc1OCC(=O)O
Procedure, shortened: as §1

doramapimod = compound: Cc1ccc(-n2nc(C(C)(C)C)cc2NC(=O)Nc2ccc(OCCN3CCOCC3)c3ccccc23)cc1 [doramapimod]
Procedure, shortened: as §1

ispinesib = compound: Cc1ccc(C(=O)N(CCCN)[C@@H](c2nc3cc(Cl)ccc3c(=O)n2Cc2ccccc2)C(C)C)cc1 [ispinesib]
Procedure, shortened: as §1

Measured: log2 fold change

POMK (UniProt Q9H5K3)
UniProt Q9H5K3, sequence (Q9H5K3 whole entry, looked up): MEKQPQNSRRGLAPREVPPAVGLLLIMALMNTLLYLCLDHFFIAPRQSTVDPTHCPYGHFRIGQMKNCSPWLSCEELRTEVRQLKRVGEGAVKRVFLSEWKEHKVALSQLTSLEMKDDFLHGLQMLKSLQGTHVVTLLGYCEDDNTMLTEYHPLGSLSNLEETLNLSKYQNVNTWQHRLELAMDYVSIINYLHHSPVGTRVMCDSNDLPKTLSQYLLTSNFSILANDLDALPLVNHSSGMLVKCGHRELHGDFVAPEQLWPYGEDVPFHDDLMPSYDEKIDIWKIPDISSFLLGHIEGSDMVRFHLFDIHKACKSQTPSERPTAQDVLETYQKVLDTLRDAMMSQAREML
inactive: [1] -0.025 | filanesib -0.019 | zotarolimus -0.101 | idasanutlin -0.017 | alisertib 0.077 | [2] -0.037 | gefitinib -0.02 | [3] 0.04 | lapatinib 0.067 | pictilisib 0.077 | [4] -0.013 | crizotinib -0.044 | [5] -0.034 | [6] 0.086 | duvelisib 0.062 | gandotinib 0.027 | tozasertib 0.024 | [7] 0.092 | doramapimod 0.108 | ispinesib -0.203

PTPN12 (UniProt Q05209)
UniProt Q05209, sequence (Q05209 whole entry, looked up): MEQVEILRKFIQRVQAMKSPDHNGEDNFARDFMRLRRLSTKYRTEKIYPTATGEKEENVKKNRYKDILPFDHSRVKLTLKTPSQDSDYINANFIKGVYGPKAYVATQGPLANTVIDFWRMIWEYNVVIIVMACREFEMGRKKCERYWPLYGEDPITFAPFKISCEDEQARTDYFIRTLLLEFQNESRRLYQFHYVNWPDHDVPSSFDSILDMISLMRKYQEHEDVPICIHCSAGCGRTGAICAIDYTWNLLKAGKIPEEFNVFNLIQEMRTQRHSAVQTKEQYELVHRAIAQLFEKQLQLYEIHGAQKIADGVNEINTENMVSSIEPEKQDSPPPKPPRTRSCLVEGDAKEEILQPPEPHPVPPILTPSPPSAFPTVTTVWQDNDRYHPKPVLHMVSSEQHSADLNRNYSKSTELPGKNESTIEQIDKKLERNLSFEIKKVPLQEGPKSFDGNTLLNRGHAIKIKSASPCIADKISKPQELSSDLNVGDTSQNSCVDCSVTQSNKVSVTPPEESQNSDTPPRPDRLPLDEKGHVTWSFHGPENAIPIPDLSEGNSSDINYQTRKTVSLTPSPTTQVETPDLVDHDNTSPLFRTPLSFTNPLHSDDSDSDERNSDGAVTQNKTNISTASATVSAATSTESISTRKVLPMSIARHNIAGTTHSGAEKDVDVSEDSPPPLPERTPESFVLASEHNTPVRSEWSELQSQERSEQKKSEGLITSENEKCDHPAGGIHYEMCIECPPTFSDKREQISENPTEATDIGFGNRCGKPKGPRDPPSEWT
inactive: [1] -0.024 | filanesib 0.04 | zotarolimus 0.041 | idasanutlin -0.021 | alisertib -0.06 | [2] 0.053 | gefitinib 0.025 | [3] -0.132 | lapatinib 0.039 | pictilisib 0.012 | [4] 0.031 | crizotinib -0.018 | [5] -0.04 | [6] 0.069 | duvelisib -0.022 | gandotinib -0.088 | tozasertib 0.089 | [7] 0.053 | doramapimod -0.004 | ispinesib -0.011

PLBD1 (UniProt Q6P4A8)
inactive: [1] -0.076 | filanesib -0.051 | zotarolimus -0.057 | idasanutlin 0.019 | alisertib 0.169 | [2] -0.016 | gefitinib 0.019 | [3] 0.048 | lapatinib 0.03 | pictilisib 0.039 | [4] -0.01 | crizotinib -0.082 | [5] 0.009 | [6] -0.032 | duvelisib 0.01 | gandotinib 0.011 | tozasertib -0.005 | [7] -0.032 | doramapimod -0.007 | ispinesib 0.016

PMPCB (UniProt O75439)
inactive: [1] -0.046 | filanesib 0.036 | zotarolimus 0.047 | idasanutlin -0.122 | alisertib -0.078 | [2] 0.046 | gefitinib 0.006 | [3] 0.008 | lapatinib -0.054 | pictilisib -0.012 | [4] 0.012 | crizotinib 0.015 | [5] 0.054 | [6] -0.081 | duvelisib 0.055 | gandotinib -0.096 | tozasertib -0.019 | [7] -0.019 | doramapimod 0.009 | ispinesib -0.034

PCBP1 (UniProt Q15365)
inactive: [1] 0.076 | filanesib -0.036 | zotarolimus 0.102 | idasanutlin -0.044 | alisertib -0.015 | [2] -0.014 | gefitinib -0.003 | [3] -0.003 | lapatinib -0.022 | pictilisib -0.036 | [4] 0.012 | crizotinib 0 | [5] 0.094 | [6] -0.012 | duvelisib 0.042 | gandotinib -0.12 | tozasertib 0.047 | [7] 0.07 | doramapimod -0.016 | ispinesib 0.028

PSMD13 (UniProt Q9UNM6)
inactive: [1] -0.127 | filanesib 0.095 | zotarolimus 0.009 | idasanutlin -0.054 | alisertib -0.04 | [2] -0.025 | gefitinib -0.026 | [3] -0.05 | lapatinib 0.038 | pictilisib -0.01 | [4] 0.048 | crizotinib 0.008 | [5] -0.012 | [6] 0.092 | duvelisib -0.028 | gandotinib -0.016 | tozasertib 0.062 | [7] 0.052 | doramapimod 0.026 | ispinesib -0.008

PRKCD (UniProt Q05655)
UniProt Q05655, sequence (Q05655 whole entry, looked up): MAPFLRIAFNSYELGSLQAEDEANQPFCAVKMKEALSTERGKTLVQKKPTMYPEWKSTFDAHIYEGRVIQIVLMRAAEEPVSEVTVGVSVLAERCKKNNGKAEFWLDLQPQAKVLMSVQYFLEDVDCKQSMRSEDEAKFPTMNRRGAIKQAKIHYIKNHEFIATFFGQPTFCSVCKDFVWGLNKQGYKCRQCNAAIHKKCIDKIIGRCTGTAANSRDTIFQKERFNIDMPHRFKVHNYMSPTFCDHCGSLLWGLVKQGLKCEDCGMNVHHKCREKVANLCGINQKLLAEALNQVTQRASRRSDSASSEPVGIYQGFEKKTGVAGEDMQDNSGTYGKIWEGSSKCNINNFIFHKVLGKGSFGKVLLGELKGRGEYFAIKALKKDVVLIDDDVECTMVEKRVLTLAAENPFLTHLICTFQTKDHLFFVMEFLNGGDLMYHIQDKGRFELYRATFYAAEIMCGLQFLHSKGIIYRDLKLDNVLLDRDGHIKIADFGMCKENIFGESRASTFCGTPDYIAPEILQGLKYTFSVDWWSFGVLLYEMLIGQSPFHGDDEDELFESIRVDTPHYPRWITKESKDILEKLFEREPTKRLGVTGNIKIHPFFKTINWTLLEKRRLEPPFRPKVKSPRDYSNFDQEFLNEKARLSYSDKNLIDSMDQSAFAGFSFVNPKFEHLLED
inactive: [1] -0.019 | filanesib -0.004 | zotarolimus 0.032 | idasanutlin -0.017 | alisertib 0.037 | [2] -0.003 | gefitinib -0.002 | [3] 0.074 | lapatinib 0.02 | pictilisib 0.026 | [4] 0.05 | crizotinib -0.008 | [5] 0.053 | [6] -0.215 | duvelisib 0.009 | gandotinib -0.056 | tozasertib -0.006 | [7] 0.007 | doramapimod 0.005 | ispinesib -0.007

PRMT3 (UniProt O60678)
UniProt O60678, sequence (O60678 whole entry, looked up): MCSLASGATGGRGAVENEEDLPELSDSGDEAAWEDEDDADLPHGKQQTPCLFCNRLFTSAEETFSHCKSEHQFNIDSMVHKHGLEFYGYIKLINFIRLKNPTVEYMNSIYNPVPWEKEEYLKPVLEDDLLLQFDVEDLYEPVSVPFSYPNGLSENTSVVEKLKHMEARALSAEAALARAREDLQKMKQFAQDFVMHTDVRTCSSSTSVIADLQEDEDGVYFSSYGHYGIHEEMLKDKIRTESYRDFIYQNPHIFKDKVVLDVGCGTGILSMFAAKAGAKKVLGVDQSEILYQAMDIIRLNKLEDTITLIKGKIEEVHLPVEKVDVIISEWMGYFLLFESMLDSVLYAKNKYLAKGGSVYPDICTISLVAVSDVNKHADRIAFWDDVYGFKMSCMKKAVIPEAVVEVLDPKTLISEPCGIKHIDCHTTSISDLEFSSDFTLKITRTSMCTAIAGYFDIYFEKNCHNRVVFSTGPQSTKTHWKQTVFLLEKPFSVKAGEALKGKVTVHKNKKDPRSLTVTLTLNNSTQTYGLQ
inactive: [1] 0.026 | filanesib -0.099 | zotarolimus 0.008 | idasanutlin -0.017 | alisertib -0.005 | [2] 0.098 | gefitinib -0.122 | [3] -0.111 | lapatinib 0.013 | pictilisib 0.048 | [4] -0.067 | crizotinib -0.137 | [5] -0.002 | [6] -0.058 | duvelisib -0.028 | gandotinib -0.156 | tozasertib 0.002 | [7] 0.111 | doramapimod -0.037 | ispinesib -0.02

PPIL2 (UniProt Q13356)
UniProt Q13356, sequence (Q13356 whole entry, looked up): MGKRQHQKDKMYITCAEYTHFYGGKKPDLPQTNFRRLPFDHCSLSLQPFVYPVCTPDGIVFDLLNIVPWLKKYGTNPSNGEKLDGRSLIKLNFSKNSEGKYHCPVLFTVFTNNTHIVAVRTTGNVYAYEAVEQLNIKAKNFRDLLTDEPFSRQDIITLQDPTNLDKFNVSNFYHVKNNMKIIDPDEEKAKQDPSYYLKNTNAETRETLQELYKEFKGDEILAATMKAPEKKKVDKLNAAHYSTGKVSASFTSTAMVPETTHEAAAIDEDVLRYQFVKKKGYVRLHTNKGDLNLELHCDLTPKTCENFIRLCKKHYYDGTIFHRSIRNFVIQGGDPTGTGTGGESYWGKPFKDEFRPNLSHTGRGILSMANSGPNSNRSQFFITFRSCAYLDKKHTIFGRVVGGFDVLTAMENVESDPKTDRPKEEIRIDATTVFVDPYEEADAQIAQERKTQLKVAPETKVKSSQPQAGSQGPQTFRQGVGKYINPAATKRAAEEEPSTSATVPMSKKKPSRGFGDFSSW
inactive: [1] 0.035 | filanesib 0.012 | zotarolimus 0.05 | idasanutlin -0.032 | alisertib 0.01 | [2] 0.131 | gefitinib 0.076 | [3] -0.023 | lapatinib -0.02 | pictilisib 0.028 | [4] 0.029 | crizotinib 0.027 | [5] 0.061 | [6] -0.012 | duvelisib 0.121 | gandotinib -0.081 | tozasertib 0.039 | [7] 0.131 | doramapimod -0.079 | ispinesib 0.037

PEX13 (UniProt Q92968)
UniProt Q92968, sequence (Q92968 whole entry, looked up): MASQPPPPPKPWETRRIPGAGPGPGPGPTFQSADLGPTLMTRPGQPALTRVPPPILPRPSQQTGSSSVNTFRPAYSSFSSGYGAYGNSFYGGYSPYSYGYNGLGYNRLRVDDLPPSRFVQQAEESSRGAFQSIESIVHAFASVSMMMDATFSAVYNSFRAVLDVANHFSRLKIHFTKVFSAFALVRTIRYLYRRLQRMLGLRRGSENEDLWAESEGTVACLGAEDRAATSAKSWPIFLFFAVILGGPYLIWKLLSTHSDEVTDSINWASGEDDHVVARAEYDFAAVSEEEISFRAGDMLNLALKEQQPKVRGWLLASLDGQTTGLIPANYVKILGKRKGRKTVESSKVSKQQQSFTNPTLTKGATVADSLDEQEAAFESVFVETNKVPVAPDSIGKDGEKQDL
inactive: [1] 0.028 | filanesib -0.072 | zotarolimus -0.129 | idasanutlin -0.019 | alisertib -0.037 | gefitinib -0.045 | [3] 0.115 | lapatinib -0.013 | pictilisib 0.009 | [4] -0.005 | crizotinib -0.146 | [5] 0.034 | [6] -0.047 | duvelisib 0.078 | gandotinib -0.143 | tozasertib -0.163 | [7] -0.016 | doramapimod 0.056 | ispinesib -0.026
active: [2] -0.318

PSMB6 (UniProt P28072)
UniProt P28072, sequence (P28072 whole entry, looked up): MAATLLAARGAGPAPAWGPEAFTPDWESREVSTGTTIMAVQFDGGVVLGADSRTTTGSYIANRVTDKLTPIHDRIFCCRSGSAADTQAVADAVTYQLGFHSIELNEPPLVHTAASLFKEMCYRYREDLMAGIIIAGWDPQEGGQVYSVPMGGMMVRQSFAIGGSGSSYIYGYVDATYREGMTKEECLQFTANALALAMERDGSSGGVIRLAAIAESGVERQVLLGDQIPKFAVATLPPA
active: gandotinib 0.444
inactive: [1] -0.055 | filanesib 0.075 | zotarolimus -0.018 | idasanutlin 0.044 | alisertib -0.062 | [2] -0.014 | gefitinib -0.027 | [3] 0.018 | lapatinib 0.035 | pictilisib -0.017 | [4] 0.01 | crizotinib 0.096 | [5] 0.003 | [6] 0.059 | duvelisib -0.049 | tozasertib 0.011 | [7] -0.029 | doramapimod 0.049 | ispinesib -0.037

PGGT1B (UniProt P53609)
inactive: [1] -0.112 | filanesib 0.047 | zotarolimus -0.006 | idasanutlin -0.025 | alisertib -0.03 | [2] -0.031 | gefitinib -0.013 | [3] 0.058 | lapatinib -0.019 | pictilisib 0.037 | [4] 0.093 | crizotinib 0.04 | [5] 0.002 | [6] -0.05 | duvelisib 0.046 | gandotinib -0.011 | tozasertib 0.006 | [7] -0.143 | doramapimod -0.028 | ispinesib 0.043

PSMD3 (UniProt O43242)
inactive: [1] -0.058 | filanesib 0.061 | zotarolimus 0.021 | idasanutlin 0.003 | alisertib -0.075 | [2] -0.089 | gefitinib -0.035 | [3] -0.011 | lapatinib 0.061 | pictilisib -0.023 | [4] 0.058 | crizotinib 0.003 | [5] -0.003 | [6] 0.094 | duvelisib -0.028 | gandotinib 0.028 | tozasertib 0.033 | [7] 0.047 | doramapimod 0.047 | ispinesib 0.013

PSMC4 (UniProt P43686)
inactive: [1] -0.052 | filanesib 0.066 | zotarolimus 0.008 | idasanutlin 0.017 | alisertib -0.049 | [2] -0.007 | gefitinib -0.052 | [3] -0.022 | lapatinib 0.033 | pictilisib -0.099 | [4] 0 | crizotinib 0.007 | [5] -0.056 | [6] 0.06 | duvelisib -0.076 | gandotinib -0.011 | tozasertib 0.04 | [7] 0.001 | doramapimod 0.02 | ispinesib -0.02

PNPLA2 (UniProt Q96AD5)
active: ispinesib -0.395
inactive: [1] -0.089 | filanesib -0.134 | zotarolimus 0.002 | idasanutlin -0.082 | alisertib 0.014 | [2] -0.077 | gefitinib -0.048 | [3] 0.029 | lapatinib -0.032 | pictilisib 0.02 | [4] 0.048 | crizotinib -0.055 | [5] 0.094 | [6] 0.095 | duvelisib 0.156 | gandotinib -0.303 | tozasertib -0.06 | [7] -0.065 | doramapimod 0.046

PHKA2 (UniProt P46019)
UniProt P46019, sequence (P46019 whole entry, looked up): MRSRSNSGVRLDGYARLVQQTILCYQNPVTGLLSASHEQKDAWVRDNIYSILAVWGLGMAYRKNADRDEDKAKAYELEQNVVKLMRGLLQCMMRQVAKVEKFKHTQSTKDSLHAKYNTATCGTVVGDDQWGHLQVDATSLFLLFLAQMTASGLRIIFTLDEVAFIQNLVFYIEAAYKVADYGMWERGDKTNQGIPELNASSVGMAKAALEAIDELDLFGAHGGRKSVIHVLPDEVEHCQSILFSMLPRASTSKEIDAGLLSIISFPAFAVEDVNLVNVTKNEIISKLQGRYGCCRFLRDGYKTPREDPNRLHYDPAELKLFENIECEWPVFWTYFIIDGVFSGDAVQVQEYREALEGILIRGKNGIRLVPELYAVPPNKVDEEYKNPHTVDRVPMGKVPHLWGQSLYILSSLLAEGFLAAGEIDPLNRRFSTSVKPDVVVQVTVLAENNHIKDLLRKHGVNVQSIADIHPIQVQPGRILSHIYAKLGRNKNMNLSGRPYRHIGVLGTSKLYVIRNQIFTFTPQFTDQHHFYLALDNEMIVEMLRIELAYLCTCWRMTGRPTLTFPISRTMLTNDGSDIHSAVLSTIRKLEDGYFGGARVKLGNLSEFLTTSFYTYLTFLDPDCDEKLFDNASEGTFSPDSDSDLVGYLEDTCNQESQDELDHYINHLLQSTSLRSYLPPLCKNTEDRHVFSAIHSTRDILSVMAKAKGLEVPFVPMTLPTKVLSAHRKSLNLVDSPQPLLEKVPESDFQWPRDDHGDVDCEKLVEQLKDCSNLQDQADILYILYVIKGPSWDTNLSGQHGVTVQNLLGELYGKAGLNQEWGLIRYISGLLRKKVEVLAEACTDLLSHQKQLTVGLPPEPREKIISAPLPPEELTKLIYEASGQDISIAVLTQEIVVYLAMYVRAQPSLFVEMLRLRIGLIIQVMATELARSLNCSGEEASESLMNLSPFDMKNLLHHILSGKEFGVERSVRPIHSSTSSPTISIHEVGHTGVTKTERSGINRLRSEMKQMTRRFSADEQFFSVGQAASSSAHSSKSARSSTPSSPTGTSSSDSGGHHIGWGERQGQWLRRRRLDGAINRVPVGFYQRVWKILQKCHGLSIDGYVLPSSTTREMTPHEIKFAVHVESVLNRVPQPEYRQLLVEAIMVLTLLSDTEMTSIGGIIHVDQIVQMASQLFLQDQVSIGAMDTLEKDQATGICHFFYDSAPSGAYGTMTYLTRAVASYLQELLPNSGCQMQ
inactive: [1] -0.17 | filanesib -0.055 | zotarolimus 0.022 | idasanutlin -0.104 | alisertib -0.067 | [2] 0.064 | gefitinib -0.006 | [3] 0.025 | lapatinib -0.037 | pictilisib 0.078 | [4] -0.247 | crizotinib -0.076 | [5] 0.051 | [6] -0.108 | duvelisib 0.022 | gandotinib -0.083 | tozasertib -0.052 | [7] 0.071 | doramapimod 0.053 | ispinesib -0.013
